In PubChem BioAssay (NCI) one finds growth data, which are given here for 8 compounds.

Holding throughout (assay): NCI-60 one-dose screen, 48 h (100 = growth as untreated, 0 = no growth, -100 = all killed)
What all share (conditions): 10 µM unless noted

Test [1] relates to K-562 leukemia.
Test [2] has as its system MALME-3M melanoma.
For test [3], the system named is MDA-MB-231 breast.
For test [4], the system named is RXF 393 renal.
Test [5] concerns SF-268 CNS.
The subject of test [6] is SF-295 CNS.
The test system of test [7] is SF-539 CNS.
In test [8] the test system is UACC-257 melanoma.
Test [9] has as its system M14 melanoma.
Test [10] deals with HCT-15 colon.
The subject of test [11] is HT29 colon.
The test system of test [12] is SNB-75 CNS.
Test [13] deals with SNB-19 CNS.
The test system of test [14] is U251 CNS.
Test [15] has as its system PC-3 prostate.
Test [16] concerns SK-MEL-5 melanoma.
Test [17] deals with UACC-62 melanoma.
For test [18], the system named is LOX IMVI melanoma.
The subject of test [19] is SK-MEL-28 melanoma.
Test [20] concerns SK-MEL-2 melanoma.

Molecules are shown by their SMILES. This is part of a sample that, as a whole, favours compounds with a hit. Of some 83,000 tested, about 20% had one in any assay.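 Each cell line was grown in a 96-well plate and treated with one concentration of compound for 48 hours. Values below 10 were considered active.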 A number with no mark means an inactive call. Activity calls are given as the source filed them.

As for `CCCC(=O)NC(c1cccnc1)c1cc(C)c2cccnc2c1O` (stereo not given), the growth was 22.6% in [1]; 53.1% in test [2]; 35.5% in test [3]; 81.9% in [4]; 42.1% in test [5]; 32.3% in test [6]. Moreover, the growth is 23.3% in test [7]; 20.9% in test [8]; 27.5% in test [9]; 24.2% in test [10]; 21.5% in test [11]; 77.5% in test [12]. Moreover, the growth in test [13] was 61.4%; in [14], 41.3%; in test [15], 56.9%; in [16] it was 48.7%; in test [17], 28.4%; in test [18], 40.2%. The growth in test [19] is 42.5%; in test [20], 101%.

On to `O=[N+]([O-])c1ccc(O)c2ncccc12`, for which the growth in test [1] is 12.6%; in [2], 38%; in [3] it was 31.9%; in test [4], 41.6%; in [5], 37.2%; in test [6] it was 23.1%. Moreover, the growth is 23.2% in test [7]; 16.5% in test [8]; 31.9% in test [9]; 21.3% in [10]; 20% in test [11]; 48.5% in test [12]. The growth in test [13] is 23.8%; in [14], 17.2%; in [15] it was 31.3%; in test [16] it was 15.3%; in test [17], 10.5%; in test [18], 25.2%. The figures for the growth in [19] and in test [20] were 29.1% and 78.3%, respectively.

Consider `Clc1ccc2oc3c(NCCCN4CCOCC4)c4ccccc4nc3c2c1`, for which the growth is 1.61% (active) in test [1]; 24.1% in [2]; 25.2% in [3]; 13.9% in [4]; 38.1% in test [5]; 17.4% in [6]. Also, the growth in [7] is 19.9%; in [8] it was 50.5%; in test [9] it was 31.8%; in test [10], 3.77% (active); in [11], 14%; in test [12], 24.7%. Also, the growth in test [13] is 35.9%; in [14], 23%; in [15], 40.7%; in test [16], 44.2%; in [17], 40%; in [18] it was -53.1% (active). Further, the growth was 36.9% in test [19] and 56.8% in test [20].

Consider `N/C(=N\c1nc2c(Cl)cc(Cl)cc2s1)C(Cl)(Cl)Cl`, for which the growth was 71.3% in [1]; 91.7% in [2]; 38.4% in test [3]; 53.7% in [4]; 75.7% in test [5]; 11.3% in [6]. Also, the growth in [7] is 44.5%; in test [8], 78.1%; in [9], 93.3%; in test [10], 57.5%; in test [11] it was 8.65% (active); in test [12] it was 7.23% (active). The growth was 46.8% in test [13]; 21% in [14]; 37.5% in test [15]; 87% in test [16]; 40.3% in [17]; 1.92% (active) in test [18]. The values for the growth in [19] and in [20] were 54.9% and 80.5%, respectively.

With `COc1cc2nc(-c3ccc(C)cc3)cc(OCCCNCC3CCCO3)c2cc1OC` (stereo not given), the growth in test [1] was 43.6%; in test [2], 50%; in test [3], 59.1%; in test [4], 59.6%; in test [5], 79.7%; in [6], 59.9%. Further, the growth in test [7] is 73.7%; in [8], 17.8%; in test [9], 14.3%; in test [10] it was 38%; in test [11], 21.3%; in test [12], 80.7%. Besides, the growth in test [13] was 92.1%; in test [14] it was 66.7%; in test [15] it was 66.3%; in test [16], 77.7%; in test [17], 96.6%; in [18], -32.2% (active). Moreover, the growth in test [19] was 68.1%; in test [20], 112%.

For the compound `O=c1/c(=C\c2ccc(-c3ccccc3)o2)sc2nc(-c3ccccc3)nn12`, the growth is 102% in [1]; 102% in [2]; 97.9% in test [3]; 115% in [4]; 96.8% in test [5]; 105% in [6]. The growth was 105% in test [7]; 106% in [8]; 100% in test [9]; 91.8% in test [10]; 102% in test [11]; 99.8% in test [12]. In addition, the growth in test [13] is 93.3%; in [14], 98.8%; in test [15] it was 95.7%; in test [16], 101%; in test [17], 98.7%; in [18], 95.9%. The growth in test [19] is 109%; in [20], 114%.

In the case of `CN(C)CCCOc1c2ccccc2nc2c1oc1ccc(Cl)cc12`, the growth in test [1] is -14.3% (active); in test [2], -8.62% (active); in [3] it was 7.86% (active); in test [4], -74.1% (active); in test [5], 14.6%; in test [6], 5.01% (active). Further, the growth is 6.92% (active) in test [7]; 20% in test [8]; -87.3% (active) in [9]; -21.4% (active) in [10]; -43.4% (active) in test [11]; 5.58% (active) in test [12]. Moreover, the growth in test [13] was 16.1%; in test [14], 16.7%; in [15], 5.23% (active); in test [16], -16% (active); in test [17], -49.7% (active); in [18] it was -85.1% (active). Also, the growth is 9.1% (active) in test [19] and 9.55% (active) in [20].

In the case of `Cn1cc(-c2cc(N)n3nc(-c4cn(C)c5ccc(F)cc45)cc3n2)c2cc(F)ccc21`, the growth in [1] was -26.2% (active); in [2] it was 90.8%; in [3] it was 3.73% (active); in test [4], 26.2%; in [5] it was 19.6%; in test [6], 80.1%. Moreover, the growth in [7] was -58.5% (active); in test [8], 101%; in [9] it was 20.3%; in [10], 4.58% (active); in test [11], -72.8% (active); in [12], 109%. In addition, the growth in test [13] is 50.1%; in [14], -62.4% (active); in [15] it was 63.4%; in test [16] it was 104%; in test [17], 62.5%; in test [18], -61.9% (active). Further, the growth is 92.4% in test [19] and 110% in [20].
